Measured values published in PubChem BioAssay AID2284192 (EPA ToxCast).
The source made the active and inactive calls. How the source made its calls: active means hit-call score of the fitted dose curve at least 0.9, where 1 is the maximum; inactive means score below 0.9.

These compounds were tested against human Opioid Receptor mu (MOP) Agonism, OPRM1 (gene 4988) (UniProt P35372) (assay: ERF_FR_GPCR_hOPRM1: Eurofins (ERF) G Protein-Coupled Receptor (GPCR) Radioligand Binding LeadHunter Assay for human Opioid Receptor mu (MOP) Agonism).
Description: ERF_FR_GPCR_hOPRM1 is a biochemical, single-readout assay that uses extracted gene-proteins in a cell-free assay. Measurements were taken 2 hour after chemical dosing in a 96-well plate. See mu (MOP) Human Opioid GPCR Binding (Agonist Radioligand) Assay, Cerep.ERF_FR_GPCR_hOPRM1 is an assay component calculated from the ERF_FR_GPCR_hOPRM1 assay. It is designed to measure radioligand binding using a type of binding reporter as detected by scintillation counting with radiometry technology.Data from the assay component ERF_FR_GPCR_hOPRM1 was analyzed at the assay endpoint, ERF_FR_GPCR_hOPRM1, in the positive analysis fitting direction relative to DMSO as the negative control and baseline of activity. Using a type of binding reporter, gain-of-signal activity can be used to understand changes in binding as they relate to gene OPRM1. To generalize the intended target to other relatable targets, this assay endpoint is annotated to the gpcr intended target family, where the subfamily is opioid.
Human cells are incubated for 60 minutes at room temprature with [3H]DAMGO ligand (0.1 nM) and DAMGO as control inhibitor. Test Sample Requirements: Minimum for 1) Screen: 60 ul of 10 mM stock -OR- 1 mg (pre-weighed) for 10 uM final testing. 2) Dose Response: 90 ul of 10 mM stock -OR- 1 mg (pre-weighed) for a top concentration at 10 uM.

Chain of human Opioid Receptor mu (MOP) Agonism, OPRM1 (gene 4988) (P35372 whole entry, looked up): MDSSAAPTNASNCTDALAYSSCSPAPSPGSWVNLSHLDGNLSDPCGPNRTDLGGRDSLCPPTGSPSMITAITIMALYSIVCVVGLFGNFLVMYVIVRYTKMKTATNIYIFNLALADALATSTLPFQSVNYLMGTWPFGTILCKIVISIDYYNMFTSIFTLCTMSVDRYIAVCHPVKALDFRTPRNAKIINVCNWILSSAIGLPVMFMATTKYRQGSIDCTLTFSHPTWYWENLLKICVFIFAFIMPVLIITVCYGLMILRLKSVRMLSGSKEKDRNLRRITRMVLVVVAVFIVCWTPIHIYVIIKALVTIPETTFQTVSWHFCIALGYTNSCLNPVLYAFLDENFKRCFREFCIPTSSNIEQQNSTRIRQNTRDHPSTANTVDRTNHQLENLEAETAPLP

Question: How did the AC50 turn out when `O=C(/C=C/c1ccc(O)cc1)CC(=O)/C=C/c1ccc(O)cc1` was run?
Answer: 419 nM (active)
